In PubChem BioAssay (EPA / NIEHS):
Activity calls are given as the source filed them. How the source made its calls: active means hit-call score of the fitted dose curve at least 0.9, where 1 is the maximum; inactive means score below 0.9.

Tests used:
[1] = ATG_CRE_CIS: Attagene CIS-FACTORIAL HepG2 Assay for human cAMP Responsive Element (CRE) binding protein 3 (AID 2282926); settings: HepG2 CRE cis-reporter, Attagene multiplexed mRNA; actives raise or lower the signal
Summary of the method: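 We dosed HepG2 cells bearing multiple cis-promoter reporter units for 24 h and measured reporter mRNA by RT-PCR with capillary electrophoresis detection. Bidirectional concentration-response fitting used DMSO as negative control.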

[2] = ATG_CMV_CIS: Attagene CIS-FACTORIAL HepG2 Assay for human CMV (Internal Marker) (AID 2282928); settings: HepG2 CMV promoter reporter, transcription factor profiling; actives raise or lower the signal;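 further: endpoint acts as a background internal control marker rather than a target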
Summary of the method: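 After transient transfection of HepG2 with reporter transcription units driven by cis-regulatory promoters, cells receive test chemical for 24 h. Labeled reporter amplicons, digested with HpaI, are sized and quantified by capillary electrophoresis against DMSO.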

[3] = ATG_DR4_LXR_CIS: Attagene CIS-FACTORIAL HepG2 Assay for human Liver X Receptor (LXR), DR4 submotif (AID 2282929); settings: HepG2 Attagene DR4 cis-reporter, mRNA transcription; actives raise or lower the signal
Summary of the method: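 The endpoint is DR4-element-driven reporter transcripts after 24 h chemical exposure of transfected HepG2 cells. These were measured via RT-PCR and capillary electrophoresis, and gain or loss of signal was fitted relative to DMSO controls.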

[4] = target: Aryl hydrocarbon receptor (Homo sapiens) (UniProt P35869); experiment: ATG_Ahr_CIS: Attagene CIS-FACTORIAL HepG2 Assay for human Aryl Hydrocarbon Receptor (Ahr) (AID 2282930); settings: HepG2 AhR cis-factorial reporter transcription; actives raise or lower the signal
Aryl hydrocarbon receptor (Homo sapiens), sequence (P35869 whole entry, looked up): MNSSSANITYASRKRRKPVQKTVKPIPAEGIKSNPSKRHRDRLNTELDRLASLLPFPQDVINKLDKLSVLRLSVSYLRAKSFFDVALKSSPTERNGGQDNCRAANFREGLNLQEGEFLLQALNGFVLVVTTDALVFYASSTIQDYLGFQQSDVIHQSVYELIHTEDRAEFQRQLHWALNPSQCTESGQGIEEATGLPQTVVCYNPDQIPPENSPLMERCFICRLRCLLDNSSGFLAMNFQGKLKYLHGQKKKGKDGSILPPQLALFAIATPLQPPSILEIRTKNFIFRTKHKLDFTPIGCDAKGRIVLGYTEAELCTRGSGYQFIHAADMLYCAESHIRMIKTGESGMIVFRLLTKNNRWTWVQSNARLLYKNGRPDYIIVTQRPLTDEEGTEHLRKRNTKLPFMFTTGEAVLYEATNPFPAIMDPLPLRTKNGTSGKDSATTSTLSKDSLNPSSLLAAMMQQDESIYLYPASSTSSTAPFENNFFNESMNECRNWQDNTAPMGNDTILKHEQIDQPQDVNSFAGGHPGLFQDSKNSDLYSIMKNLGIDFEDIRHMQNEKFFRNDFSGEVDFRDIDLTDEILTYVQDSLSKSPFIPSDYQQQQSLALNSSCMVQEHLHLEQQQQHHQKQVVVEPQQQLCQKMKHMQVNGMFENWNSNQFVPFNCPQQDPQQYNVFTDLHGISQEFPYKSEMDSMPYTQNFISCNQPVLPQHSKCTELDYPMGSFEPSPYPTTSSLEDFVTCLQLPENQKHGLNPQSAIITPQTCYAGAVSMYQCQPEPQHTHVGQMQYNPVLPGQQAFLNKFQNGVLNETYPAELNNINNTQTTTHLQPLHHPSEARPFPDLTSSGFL
Summary of the method: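 HepG2 cells transiently transfected with cis-element-driven multiplexed reporter transcription units; endogenous transcription factor activity measured as reporter mRNA 24 h after dosing. RT-PCR, 6-FAM labelling, HpaI digestion, capillary electrophoresis; bidirectional fitting versus DMSO baseline.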

[5] = ATG_AP_1_CIS: Attagene CIS-FACTORIAL HepG2 Assay for human Activator Protein 1 (AP-1) (AID 2282931); settings: HepG2 Attagene cis-factorial AP-1 reporter mRNA; actives raise or lower the signal
Summary of the method: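 Readout is reporter transcript level from endogenous transcription factor activity, quantified by RT-PCR with fluorescent primer extension and capillary electrophoresis. Transiently transfected HepG2 cells, 24 h exposure. Curves fitted both directions versus DMSO.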

[6] = ATG_AP_2_CIS: Attagene CIS-FACTORIAL HepG2 Assay for human Activator Protein 2 (AP-2) (AID 2282932); settings: HepG2 AP-2 cis-reporter, Attagene transcription factor profiling; actives raise or lower the signal
Summary of the method: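 Bidirectional curve fitting against DMSO was applied to reporter mRNA signals from HepG2 cells 24 h after dosing. Cis-promoter reporter units, transiently transfected, were read by RT-PCR plus capillary electrophoresis.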

[7] = ATG_BRE_CIS: Attagene CIS-FACTORIAL HepG2 Assay for human Bone Morphogenetic Protein (BMP) Response Element (BRE) (AID 2282933); settings: HepG2 BMP response element reporter, Attagene transcription factor profiling; actives raise or lower the signal
Summary of the method: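 Multiplexed cis-reporter assay, HepG2, 24 h exposure. mRNA from reporter units quantified via RT-PCR/CE; DMSO baseline; bidirectional curve fit.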

[8] = target: Retinoic acid receptor alpha (Homo sapiens) (UniProt P10276); experiment: ATG_DR5_RAR_CIS: Attagene CIS-FACTORIAL HepG2 Assay for human Retinoic Acid Receptor Alpha (RARE), DR5 submotif (AID 2282934); settings: HepG2 Attagene cis-factorial RARE DR5 reporter, mRNA; actives raise or lower the signal;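 on AC50: reporter responds to endogenous RAR alpha beta and gamma in HepG2 not RARA alone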
Retinoic acid receptor alpha (Homo sapiens), sequence (P10276 whole entry, looked up): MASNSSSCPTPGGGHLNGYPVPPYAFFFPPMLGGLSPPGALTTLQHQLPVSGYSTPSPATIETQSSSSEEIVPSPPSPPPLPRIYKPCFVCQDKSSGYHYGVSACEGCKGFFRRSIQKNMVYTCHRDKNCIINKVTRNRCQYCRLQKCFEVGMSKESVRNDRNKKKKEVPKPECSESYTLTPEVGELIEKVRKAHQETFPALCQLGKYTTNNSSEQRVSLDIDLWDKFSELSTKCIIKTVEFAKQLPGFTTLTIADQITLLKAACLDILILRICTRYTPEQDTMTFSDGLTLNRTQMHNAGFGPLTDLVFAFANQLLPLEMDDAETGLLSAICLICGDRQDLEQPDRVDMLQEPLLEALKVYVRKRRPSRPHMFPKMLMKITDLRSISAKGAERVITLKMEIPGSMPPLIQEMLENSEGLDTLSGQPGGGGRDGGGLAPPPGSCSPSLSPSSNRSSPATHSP
Summary of the method: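 HepG2 cells transiently transfected with multiplexed reporter units under cis (DR5 RARE) promoters, so endogenous transcription factor activity is measured. After 24 h compound exposure, reporter mRNA is quantified by RT-PCR with fluorescent labelling and capillary electrophoresis; bidirectional fitting versus DMSO.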

[9] = target: Transcription factor E2F1 (Homo sapiens) (UniProt Q01094); experiment: ATG_E2F_CIS: Attagene CIS-FACTORIAL HepG2 Assay for human E2F Transcription Factor 1 (AID 2282935); settings: HepG2 Attagene cis-reporter, E2F reporter RNA transcripts; actives raise or lower the signal
Transcription factor E2F1 (Homo sapiens), sequence (Q01094 whole entry, looked up): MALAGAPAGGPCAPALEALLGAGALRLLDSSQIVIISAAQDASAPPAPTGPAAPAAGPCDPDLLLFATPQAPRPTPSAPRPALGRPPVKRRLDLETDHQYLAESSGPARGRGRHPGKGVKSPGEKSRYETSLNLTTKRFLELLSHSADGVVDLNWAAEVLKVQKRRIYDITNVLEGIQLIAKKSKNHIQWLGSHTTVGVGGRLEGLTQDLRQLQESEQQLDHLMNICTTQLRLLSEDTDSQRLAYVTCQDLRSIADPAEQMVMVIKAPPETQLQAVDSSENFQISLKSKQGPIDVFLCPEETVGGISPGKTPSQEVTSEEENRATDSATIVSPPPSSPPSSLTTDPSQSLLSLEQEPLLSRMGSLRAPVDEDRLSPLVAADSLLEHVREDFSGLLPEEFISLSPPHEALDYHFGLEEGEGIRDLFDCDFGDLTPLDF
Summary of the method: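 Multiplexed cis-reporter assay: HepG2, transient transfection, 24 h dosing, mRNA quantitation by labeled RT-PCR and CE.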

[10] = target: CCAAT/enhancer-binding protein beta (Homo sapiens) (UniProt P17676); experiment: ATG_C_EBP_CIS: Attagene CIS-FACTORIAL HepG2 Assay for human CCAAT/Enhancer Binding Protein (C/EBP) beta (AID 2282927); settings: HepG2 Attagene cis-factorial transcription factor reporter; actives raise or lower the signal
CCAAT/enhancer-binding protein beta (Homo sapiens), sequence (P17676 whole entry, looked up): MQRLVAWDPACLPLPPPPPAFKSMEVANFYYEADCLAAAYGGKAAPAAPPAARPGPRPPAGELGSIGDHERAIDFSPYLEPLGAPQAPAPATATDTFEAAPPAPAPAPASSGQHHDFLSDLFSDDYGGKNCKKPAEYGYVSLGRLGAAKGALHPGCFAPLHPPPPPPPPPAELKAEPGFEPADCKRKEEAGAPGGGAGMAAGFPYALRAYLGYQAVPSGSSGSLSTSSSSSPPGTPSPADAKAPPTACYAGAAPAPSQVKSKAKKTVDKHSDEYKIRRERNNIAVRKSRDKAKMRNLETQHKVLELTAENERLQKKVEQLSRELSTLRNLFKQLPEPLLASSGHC
Summary of the method: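 RT-PCR/capillary electrophoresis fluorescence of reporter mRNA, 24 h post-dose, in HepG2 cells carrying transfected cis-promoter reporter units. Bidirectional curve fitting against DMSO baseline captures gain or loss of signal.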

Measured: AC50

O=S(=O)(F)C(F)(F)C(F)(F)C(F)(F)C(F)(F)C(F)(F)C(F)(F)C(F)(F)C(F)(F)F
not listed: [10]
inactive: all other assays above

c1cc2c3c(cccc3c1)CC2
not listed: [6]
inactive: all other assays above

CCOP(=S)(S)OCC
not listed: [5]
inactive: all other assays above

CCOC(=O)c1ccccc1C(=O)OCC
not listed: [4]
inactive: all other assays above

Nc1ccc2ccccc2c1
active: [4] 7.38 µM
not listed: [6]
inactive: all other assays above

CO/N=C(/C(=O)OC)c1ccccc1COc1ccccc1C
active: [2] 23.2 µM | [4] 22.9 µM | [7] 27.7 µM | [8] 5.62 µM
inactive: [1] | [10] | [3] | [6]

CCC(C)(C)c1ccc(O)cc1
active: [2] 49 µM | [5] 49.5 µM | [9] 52.4 µM
not listed: [6] | [8]
inactive: all other assays above

CC(Cc1ccc(OCC(=O)O)cc1)NCC(O)c1csc(C(F)(F)F)n1 (centres undefined)
not listed: [8] | [9] | [10]
inactive: all other assays above

CCCCN(CCCC)SN(C)C(=O)Oc1cccc2c1OC(C)(C)C2
active: [3] 100 µM
not listed: [5] | [6] | [8]
inactive: all other assays above

Nc1ccc(Sc2ccc(N)cc2)cc1
active: [4] 19.4 µM
not listed: [5]
inactive: all other assays above

CC(O)C(F)(F)C(F)(F)F (centres undefined)
not listed: [5] | [6]
inactive: all other assays above

Oc1ccccc1Br
not listed: [5]
inactive: all other assays above

CC1=C(C(=O)Nc2ccccc2)S(=O)(=O)CCO1
active: [2] 45.4 µM | [3] 44.3 µM | [5] 66.8 µM | [7] 6.73 µM
not listed: [6]
inactive: all other assays above

Cc1cccc(N)c1
not listed: [6] | [8]
inactive: all other assays above

c1ccc2c(c1)Nc1ccccc1S2
active: [2] 21.3 µM | [7] 41.7 µM
inactive: [1] | [10] | [3] | [8] | [9]

CC(Cl)(Cl)C(=O)O
not listed: [5] | [8] | [9]
inactive: all other assays above

O=C(O)C(F)(F)C(F)(F)C(=O)O
not listed: [5] | [6] | [9]
inactive: all other assays above

[N-]=[N+]=[N-]
not listed: [4] | [8] | [9]
inactive: all other assays above

CC(O)C#N (centres undefined)
not listed: [10]
inactive: all other assays above

O=C(O)C(F)(F)OC(F)(F)C(F)(F)OC(F)(F)C(=O)O
not listed: [6]
inactive: all other assays above

c1nc[nH]n1
not listed: [5] | [8]
inactive: all other assays above

O=S(=O)(c1ccc(O)cc1)c1ccc(O)cc1
not listed: [5]
inactive: all other assays above

CCCCOCCOP(=O)(OCCOCCCC)OCCOCCCC
not listed: [4] | [6] | [9]
inactive: all other assays above

c1ccc(OP(Oc2ccccc2)Oc2ccccc2)cc1
not listed: [5] | [8] | [9]
inactive: all other assays above

COC(N)=O
not listed: [5]
inactive: all other assays above

ClC1=C(Cl)C2(Cl)C3C(Cl)C(Cl)CC3C1(Cl)C2(Cl)Cl (centres undefined)
inactive: [1] | [10] | [7] | [9]
active: [2] 48.8 µM | [3] 18.1 µM | [5] 48.1 µM | [8] 1.27 µM

CCOc1ccc(C(C)(C)COCc2cccc(Oc3ccccc3)c2)cc1
not listed: [6] | [8]
inactive: all other assays above

FC(F)(F)C(F)(C(F)(F)F)C(F)(F)C(F)(F)CC1CO1 (centres undefined)
not listed: [5] | [9] | [10]
inactive: all other assays above

CCCCC(CC)COC(=O)c1c(Br)c(Br)c(Br)c(Br)c1C(=O)OCC(CC)CCCC (centres undefined)
not listed: [6] | [9] | [10]
inactive: all other assays above
